For eight molecules, Potency and activity, negative = inhibition results are on record in PubChem BioAssay (NCATS).

Records with an inconclusive call do not appear. Values without a mark were called inactive. The source made the active and inactive calls. Calls come from the whole dose curve; as a rule, active = well fitted curve in the direction sought with a large enough effect; inconclusive = small, poorly fitted or top-dose-only effect, or another doubt; inactive = no such curve, though single readings can be large; an effect the other way counts as inactive or inconclusive.

Assay [1] addresses ATP-dependent 6-phosphofructokinase (Trypanosoma brucei brucei) (UniProt O15648). The experiment in a line: qHTS Assay to Find Inhibitors of T. brucei phosphofructokinase: hit validation (AID 492961). Note: % is set by controls: 0 for no effect and ±100 for the full control effect. Put shortly:
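Luminescence from ADP-Glo reports ADP generated as T. brucei PFK (1.25 nM) phosphorylates 0.5 mM fructose-6-phosphate using 0.1 mM ATP. Reactions ran 45 min at room temperature, pH 8.0.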
In general terms: qHTS replaces the single test concentration by a dilution series.

For assay [2], the target named is Luciferin 4-monooxygenase (Photinus pyralis) (UniProt P08659). Put plainly: Biochemical firefly luciferase enzyme assay for NPC (AID 624030).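 Note: purified P. pyralis luciferase at 10 nM with luciferin and ATP substrate; 0% = DMSO and -100% = full luciferase inhibition by PTC124 control; nearly all actives have a fitted effect of over 70% in size.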 In a few lines:
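Purified P. pyralis luciferase at 10 nM in 50 mM Tris Acetate (final), luminescence read within 5 minutes of enzyme addition to compounds. Activity normalised to PTC124 versus DMSO; concentration-response curves classed by r2, magnitude and activity.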

The nature of assay [3]: qHTS profiling for inhibitors of Plasmodium falciparum proliferation (AID 504749).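 For activity, negative = inhibition: 0% = DMSO vehicle and full inhibition = artemisinin control.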 For all read-outs here: nearly all actives have a fitted effect of over 60% in size. Note: potency is the fitted concentration of half-maximal effect. Conditions: P. falciparum in erythrocytes, SYBR Green DNA, 72 h; for activity, negative = inhibition: at 28.7 µM (top of the series). Put shortly: (§1)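 P. falciparum-infected erythrocytes (0.3% parasitemia, 2.5% hematocrit) incubated with compound 72 h at 37 C, 5% CO2. Parasite DNA detected by SYBR Green after lysis, overnight at room temperature; normalised to 0.29 uM artemisinin and DMSO.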

For the next assay, the system named is CP192. The assay is described as above. Particulars: P. falciparum in erythrocytes, SYBR Green DNA, 72 h; series mostly up to 28.7 µM. In a few lines: as §1
The subject of another assay is CP238. The assay is described as above. Conditions: P. falciparum in erythrocytes, SYBR Green DNA, 72 h; series mostly up to 28.7 µM. Put shortly:
as §1

The next assay relates to CP286. Described as above. Particulars: P. falciparum in erythrocytes, SYBR Green DNA, 72 h; series mostly up to 28.7 µM. Put shortly:
as §1

The next assay deals with CP315. Described as above. Particulars: P. falciparum in erythrocytes, SYBR Green DNA, 72 h; series mostly up to 28.7 µM. Put shortly:
as §1

The subject of the next assay is CP329. The description is as above. Conditions: P. falciparum in erythrocytes, SYBR Green DNA, 72 h; series mostly up to 28.7 µM. Put shortly: as §1
The subject of a further assay is FAB9. The description is as above. Particulars: P. falciparum in erythrocytes, SYBR Green DNA, 72 h; series mostly up to 28.7 µM. Put shortly: as §1
For a further assay, the system named is N140. Described as above. Conditions: P. falciparum in erythrocytes, SYBR Green DNA, 72 h; series mostly up to 28.7 µM. Put shortly:
as §1

The next assay concerns CP185. The description is as above. Particulars: P. falciparum in erythrocytes, SYBR Green DNA, 72 h; series mostly up to 28.7 µM. Put shortly: as §1
A further assay relates to CP252. The assay is described as above. Conditions: P. falciparum in erythrocytes, SYBR Green DNA, 72 h; series mostly up to 28.7 µM. Put shortly:
as §1

In another assay the test system is CP265. The description is as above. Conditions: P. falciparum in erythrocytes, SYBR Green DNA, 72 h; series mostly up to 28.7 µM. In a few lines:
as §1

The test system of a further assay is DFO2036. Described as above. Conditions: P. falciparum in erythrocytes, SYBR Green DNA, 72 h; series mostly up to 28.7 µM. In a few lines:
as §1

In the next assay the test system is Dd2. The assay is described as above. Conditions: P. falciparum in erythrocytes, SYBR Green DNA, 72 h; series mostly up to 28.7 µM. Put shortly: as §1
The subject of the next assay is ECU. Described as above. Particulars: P. falciparum in erythrocytes, SYBR Green DNA, 72 h; series mostly up to 28.7 µM. Put shortly: as §1
For the next assay, the system named is JCK. Described as above. Conditions: P. falciparum in erythrocytes, SYBR Green DNA, 72 h; series mostly up to 28.7 µM. In a few lines:
as §1

The subject of the next assay is CP211. The assay is described as above. Conditions: P. falciparum in erythrocytes, SYBR Green DNA, 72 h; series mostly up to 28.7 µM. Put shortly: as §1
Another assay concerns CP262. The description is as above. Particulars: P. falciparum in erythrocytes, SYBR Green DNA, 72 h; series mostly up to 28.7 µM. Put shortly:
as §1

In the next assay the test system is CP269. The description is as above. Conditions: P. falciparum in erythrocytes, SYBR Green DNA, 72 h; series mostly up to 28.7 µM. In a few lines:
as §1

Chain of Luciferin 4-monooxygenase (Photinus pyralis) (P08659 whole entry, looked up): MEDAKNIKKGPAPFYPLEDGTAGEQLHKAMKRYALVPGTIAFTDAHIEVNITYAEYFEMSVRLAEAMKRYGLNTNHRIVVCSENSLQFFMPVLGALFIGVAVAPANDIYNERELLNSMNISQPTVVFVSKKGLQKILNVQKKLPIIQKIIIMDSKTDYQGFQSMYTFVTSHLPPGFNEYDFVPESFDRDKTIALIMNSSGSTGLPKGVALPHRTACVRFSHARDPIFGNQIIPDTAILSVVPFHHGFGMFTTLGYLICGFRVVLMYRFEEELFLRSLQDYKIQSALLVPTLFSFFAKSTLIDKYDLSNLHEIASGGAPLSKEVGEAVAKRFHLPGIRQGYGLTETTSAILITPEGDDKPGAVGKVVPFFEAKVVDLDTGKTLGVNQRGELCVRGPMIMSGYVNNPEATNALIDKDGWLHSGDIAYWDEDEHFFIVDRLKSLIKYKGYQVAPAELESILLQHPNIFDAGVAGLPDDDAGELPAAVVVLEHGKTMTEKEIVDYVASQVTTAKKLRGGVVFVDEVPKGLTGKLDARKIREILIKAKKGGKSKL
Chain of ATP-dependent 6-phosphofructokinase (Trypanosoma brucei brucei) (O15648 whole entry, looked up): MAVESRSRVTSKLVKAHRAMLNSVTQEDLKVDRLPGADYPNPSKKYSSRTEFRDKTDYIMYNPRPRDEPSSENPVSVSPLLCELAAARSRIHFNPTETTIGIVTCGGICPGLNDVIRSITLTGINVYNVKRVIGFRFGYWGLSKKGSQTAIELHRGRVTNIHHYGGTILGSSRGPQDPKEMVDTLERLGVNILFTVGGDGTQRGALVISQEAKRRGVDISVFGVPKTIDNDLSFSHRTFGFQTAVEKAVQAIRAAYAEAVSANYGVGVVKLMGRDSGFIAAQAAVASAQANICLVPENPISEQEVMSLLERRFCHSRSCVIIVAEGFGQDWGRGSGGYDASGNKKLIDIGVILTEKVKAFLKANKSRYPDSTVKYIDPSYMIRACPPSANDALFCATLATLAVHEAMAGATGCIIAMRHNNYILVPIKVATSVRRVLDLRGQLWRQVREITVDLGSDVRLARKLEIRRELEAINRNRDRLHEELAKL

Consider `Cc1cc(O)c2c(c1)OC1(C)CCC3C(C)(C)CCCC34COC2C14` (stereo not drawn), for which the Potency result (in [1]; in [2]; in the assay with CP192; in the assay with CP238; with CP286; with CP315) was “inactive” each time. The Potency entry in the assay on CP329 and in the assay with FAB9 was “inactive” each time. Moreover, the activity, negative = inhibition in assay [3] (parasite line A) is -27.8%. The Potency in the assay on N140 was 12.6 µM (active).
As to `C=C1CC2C3C=C(C)C4=CC(=O)CCC4(C)C3CCC2(C)[C@@]1(OC(C)=O)C(C)=O` (stereo partly drawn), the Potency entry (in assay [1]; in assay [2]; in the assay on CP185; in the assay on CP192; in the assay on CP238; in the assay with CP252) was “inactive” in each case. Also, the Potency entry with CP265, in the assay on CP329, in the assay on DFO2036, in the assay with Dd2, in the assay with ECU and with FAB9 was “inactive” throughout. Also, the Potency entry with JCK and with N140 was “inactive” each time. Moreover, the activity, negative = inhibition in [3] (parasite line B) is -26.9%.
With `C=C1CC[C@H](O)C/C1=C/C=C1\CCC[C@]2(C)[C@@H]([C@H](C)CCCC(C)(C)O)CC[C@@H]12`, the Potency entry (in assay [1]; in assay [2]; in the assay on CP192; in the assay with CP211; in the assay with CP262; in the assay with CP269) was “inactive” throughout. Further, the Potency entry in the assay on CP315, in the assay with CP329, with FAB9 and with JCK was “inactive” each time. The Potency is 11.2 µM (active) in assay [3] (parasite line B), 12.6 µM (active) in the assay on Dd2, 12.6 µM (active) with ECU and 10 µM (active) in the assay with N140.
As to `C=C1CCC(O)C/C1=C/C=C1\CCC[C@]2(C)[C@@H]([C@H](C)/C=C/[C@H](C)C(C)C)CC[C@@H]12` (stereo partly drawn), the Potency result (in [1]; in [2]; in the assay on CP192; in the assay on CP211; in the assay with CP238; in the assay on CP262) was “inactive” throughout. In addition, the Potency entry in the assay with CP269, with CP286, with CP315, in the assay on CP329 and in the assay on FAB9 was “inactive” throughout. Further, the Potency with JCK was 0.708 µM (active).
On to `CC1=C(/C=C/C(C)=C\C=C\C(C)=C\C=C\C=C(C)\C=C\C=C(C)\C=C\C2=C(C)C[C@@H](O)CC2(C)C)C(C)(C)C[C@H](O)C1`, for which the Potency result (in assay [1]; in [2]; with CP185; in the assay with CP192; in the assay on CP211; in the assay on CP238) was “inactive” each time. The Potency entry in the assay with CP262, with CP265, with CP269, in the assay on CP315, with CP329 and in the assay with FAB9 was “inactive” throughout. Besides, the Potency in the assay with CP286 is 11.2 µM (active); in the assay on Dd2 it was 11.2 µM (active); in the assay on ECU, 14.1 µM (active); in the assay on N140 it was 7.08 µM (active).
As to `C[C@@H]1CC2[C@@H]3C[C@H](F)C4=CC(=O)C(Cl)=C[C@]4(C)[C@@]3(F)[C@H](O)C[C@]2(C)[C@@]1(O)C(=O)CO` (stereo partly drawn), the Potency entry (in assay [1]; in assay [2]; with CP192; in the assay with CP211; in the assay with CP262; with CP265) was “inactive” throughout. Moreover, the Potency entry in the assay on CP269, with CP286, with CP315, with CP329, in the assay on DFO2036 and in the assay with Dd2 was “inactive” in each case. Also, the Potency result in the assay on FAB9 and in the assay on JCK was “inactive” throughout.
For `COC(=O)C1[C@@H](OC)C(OC(=O)COc2ccc(OC)cc2)C[C@@H]2CN3CCc4c([nH]c5cc(OC)ccc45)[C@H]3C[C@H]12` (stereo partly drawn), the Potency entry (in assay [1]; in assay [2]; in the assay with CP192; with CP211; in the assay on CP262; with CP315) was “inactive” in each case. Further, in the assay with JCK, the Potency result is “inactive”. Also, the Potency in the assay with CP286 was 11.2 µM (active); with Dd2 it was 10 µM (active); in the assay on N140, 11.2 µM (active).
As to `C=C1N[C@]2(C(=O)COC(C)=O)[C@@H](C[C@H]3[C@@H]4CCC5=CC(=O)C=C[C@]5(C)[C@H]4[C@@H](O)C[C@@]32C)O1`, the Potency entry (in assay [1]; in [2]; in the assay on CP192; with CP252; in the assay with CP265; with CP315) was “inactive” throughout. For the same molecule, the Potency result in the assay with Dd2, in the assay on ECU, in the assay on FAB9, with JCK and in the assay on N140 was “inactive” throughout. The activity, negative = inhibition in [3] (parasite line B) is -29.8%.
